High-throughput results: PubChem, several laboratories
TROY signal inh – blocks TROY-dependent signaling in reporter cells; Q293 LMP1-TROYcd NF-kB luciferase reporter, 4 h; inhibition, % at 10 µM; hit rate 0.98% among 360,000;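 active = compounds whose plate-normalised and pattern-corrected inhibition of the luciferase reporter signal at the single screening dose is 50% or more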
Peg3 promoter – inhibitors of Peg3 promoter; HeLa PEG-Prom luciferase reporter, luminescence, overnight; AID 588405; hit rate 1.7% among 360,000; inhibition, % at 20 µM;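 active = inhibition of at least 50% at 20 µM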
TWEAK-Fn14 inh – TWEAK-Fn14 signaling inhibition | TWEAK-stimulated Fn14 reporter cells, luciferase luminescence, 8 h | hit rate 2% among 360,000 | AID 1159606 | inhibition, % at 10 µM; in the data active = inhibition above about 50%
EBV LMP1 NFkB – reduces LMP1-driven NF-kappaB luciferase signal | LMP1-induced NF-kappaB luciferase reporter cells, luminescence | inhibition, % at 12.5 µM | hit rate 0.69% among 350,000 | AID 504558; in the data active = inhibition above about 41%;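 note: 0% = neutral control wells and 100% = reference inhibitor control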
Shn3 3UTR inh – inhibitors of Schnurri-3 3'UTR reporter in osteoblasts; Clone20 osteoblast Shn3 3'UTR firefly luciferase, 24 h; inhibition, % at 12.5 µM; hit rate 0.52% among 360,000; AID 588674;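 active = mean inhibition of at least 75% with every replicate also reaching 75%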;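 note: 0% = median of neutral control wells and 100% = pilot-screen positive control compound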
TRPM1 prom inh – inhibitors of MITF-driven TRPM1 promoter in melanoma cells | SK-MEL-5 TRPM1 promoter luciferase, 24 h | inhibition, % at 12.5 µM | hit rate 0.83% among 330,000 | AID 488899;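 active = mean inhibition across replicates of 60% or more, whatever share of single replicates reaches that level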
An asterisk follows results filed as active; nt = no result shown. Rows were chosen to be rich in hits. Some 4.1% of all compounds tested hit in one or more screens of this group.

SMILES | TROY signal inh | Peg3 promoter | TWEAK-Fn14 inh | EBV LMP1 NFkB | Shn3 3UTR inh | TRPM1 prom inh
CCN(CC(=O)NC1CCS(=O)(=O)C1)S(=O)(=O)c1ccc(Br)cc1 (stereo not drawn) | -11 | -3 | -6 | -2 | 4 | -12
COc1cc2c(cc1[N+](=O)[O-])-c1ccc([N+](=O)[O-])cc1C2=NO | 14 | 52* | 21 | -6 | -25 | nt
O=C(Nc1cccc(Cl)c1Cl)C1CC(=O)N(c2ccc(Br)cc2)C1 (stereo not drawn) | 16 | 24 | -6 | 7 | 87* | 22
CC(NC(=O)COC(=O)c1cc(NS(=O)(=O)c2ccc(Cl)c([N+](=O)[O-])c2)ccc1O)C1CC2CCC1C2 (stereo not drawn) | 49 | 96* | -7 | 6 | -16 | 4
Cc1nnc(SCC(=O)Nc2ccc([N+](=O)[O-])cc2)n1C | 2 | 5 | -23 | -4 | -24 | -2
Cc1cc(OCC(=O)N(C)C2CCCCC2)cc(C)c1Cl | -38 | -126 | -35 | -10 | -19 | -55
O=C(Nc1ccc(-c2nc3ccccc3[nH]2)cc1)c1ccccc1NS(=O)(=O)c1ccc(F)cc1 | 58* | -18 | 8 | 6 | -15 | -1
COc1ccc(CCNC(=O)c2ccc(Cl)c(S(=O)(=O)N3CCCCCC3)c2)cc1 | 44 | 27 | 60* | 13 | 74 | 38
Cc1c(Cl)sn(-c2ccc(Cl)cc2)c1=O | -9 | 108* | -8 | 11 | 91* | 97*
O=C(O)CSc1nc2sc3c(c2c(=O)n1Cc1ccccc1)CCCCC3 | 57* | -133 | 51* | -20 | -48 | -45
O=C(Nc1nnc(C2CC2)s1)C1CC(=O)N(c2ccc3c(c2)OCCO3)C1 (stereo not drawn) | 51* | -1 | 78* | 8 | 35 | -3
COc1cc2c(c3oc(-c4ccccc4)cc(=O)c13)C=CC(C)(C)O2 | 19 | 34 | 64* | 10 | 83 | -6
COC(=O)C(c1ccccc1)N(Cc1cccc(CN(C(C(=O)OC)c2ccccc2)S(C)(=O)=O)c1)S(C)(=O)=O (stereo not drawn) | -9 | 12 | 10 | -5 | 9 | 2
CCOC(=O)C1CCN(S(=O)(=O)c2cc3c(cc2C)NC(=O)CO3)CC1 | 12 | 22 | -10 | -3 | 3 | 10
COC(=O)c1sc(NC(=O)c2cc(-c3ccccc3)nc3ccccc23)c(C#N)c1C | 52* | 35 | 35 | 19 | 79 | 46
COc1ccc(C(=O)CCS(=O)(=O)c2ccc(C)cc2)cc1OC | 20 | 59* | 5 | -1 | -24 | -3
CCN(C(=O)COC(=O)c1cc(-c2cccc3ccccc23)nc2ccccc12)C1CCS(=O)(=O)C1 (stereo not drawn) | -19 | 3 | -4 | 6 | -16 | -6
CCOCCn1ccc2c(OCC(=O)Nc3cc(OC)ccc3OC)cccc2c1=O | 14 | 46 | 21 | 5 | 9 | 2
Cc1ccc(-c2nnc(NCc3nc4ccccc4[nH]3)c3ccccc23)cc1S(=O)(=O)N1CCOCC1 | 5 | 65* | 66* | 2 | 0 | 30
COc1cc2cc(c1Cl)N(C)C(=O)CC(OC(=O)C(C)N(C)C(C)=O)C1(C)OC1C(C)C1CC(O)(NC(=O)O1)C(OC)C=CC=C(C)C2 (stereo not drawn) | 6 | -5 | -3 | 0 | 4 | 31
O=C(N/N=C/c1ccc(OCC(=O)N2CCOCC2)cc1)c1ccccc1Cl | -22 | -17 | -6 | -2 | -3 | 0
NNc1nc2sc3c(c2c(=O)n1Cc1ccccc1)CCC3 | -5 | 5 | -21 | -9 | 4 | 3
CCOC(=O)c1cnc(-n2nc(C)cc2C)nc1NC1CCCCC1 | 54* | 13 | 49 | 39 | 84 | 51
COc1cc(-c2cc(NC=O)c3ncc(-c4cccc(C(F)(F)F)c4)n3c2)cc(OC)c1OC | 2 | 52* | -5 | nt | 28 | nt
Cc1ccc(C(=O)Nc2nc3ccccc3s2)s1 | 10 | -181 | 69* | -52 | -4 | -51
SMILES | TROY signal inh | Peg3 promoter | TWEAK-Fn14 inh | EBV LMP1 NFkB | Shn3 3UTR inh | TRPM1 prom inh
O=C(CNC(=O)c1ccc2c(c1)S(=O)(=O)N=C1CCCCCN12)Nc1ccc(F)c(F)c1 | -4 | -1 | -6 | -2 | -9 | -5
CC(C)c1nc(SCC(=O)Nc2cccc(C(F)(F)F)c2)c2c(=O)n(C)c(=O)n(C)c2n1 | 16 | 15 | -9 | 16 | 86* | nt
Cc1ccccc1Oc1ccc2c(c1)[C@@H]1C[C@H](N(C)C(=O)NC3CCCCC3)[C@H]([C@H](C)O)C(=O)N1CC2 | 10 | -1 | 3 | 9 | 14 | 10
Cc1ccn2c(NC3CCCC3)c(-c3ccncc3)nc2c1 | -4 | 19 | -1 | -2 | 24 | 11
Cc1cccc(CN2C(=O)c3ccccc3Sc3ccc(C(=O)NCCCN4CCOCC4)cc32)c1 | -1 | 6 | 21 | 6 | 3 | -2
Cc1ccc(-n2c(O)c(C=Nc3ccc4c(c3)OCO4)c3ccccc3c2=O)cc1C | 63* | 27 | 12 | 2 | 42 | 4
